Screens (PubChem BioAssay)
CendR NRP1 mod: NRP-1/CendR interaction modulation; O14786; FAM-RPARPAR peptide binding to NRP-1, fluorescence polarization; inhibition, % at 25 µM; 0.85% of 360,000 active; AID 602438;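 active means inhibition or corrected inhibition above about 18%, plus a signal ratio from 0.5 to 1.5, limit read from the data, passing the limit was not always enough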
APOBEC3A inh: blocks human APOBEC3A ssDNA deamination; inhibition, % at 20 µM; P31941; recombinant A3A, FAM/TAMRA ssDNA deamination fluorescence; 0.41% of 330,000 active;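 active means at least 40% inhibition at 20 µM here, with at most 30% in a related deaminase screen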;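 further: plate controls were A3A with DMSO for no effect and wells lacking A3A enzyme for full effect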
A3G deaminase: APOBEC3G (human) deaminase inhibition; AID 493012; 0.28% of 330,000 active; recombinant A3G, ssDNA deamination FAM/TAMRA fluorescence; inhibition, % at 20 µM;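 active means inhibition of at least 40% at 20 µM, with no more than 30% in the related APOBEC3A deaminase screen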;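 further: plate controls were DMSO wells with A3G for no effect and wells lacking A3G enzyme for full effect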
Target sequence (Q9HC16 whole entry, looked up): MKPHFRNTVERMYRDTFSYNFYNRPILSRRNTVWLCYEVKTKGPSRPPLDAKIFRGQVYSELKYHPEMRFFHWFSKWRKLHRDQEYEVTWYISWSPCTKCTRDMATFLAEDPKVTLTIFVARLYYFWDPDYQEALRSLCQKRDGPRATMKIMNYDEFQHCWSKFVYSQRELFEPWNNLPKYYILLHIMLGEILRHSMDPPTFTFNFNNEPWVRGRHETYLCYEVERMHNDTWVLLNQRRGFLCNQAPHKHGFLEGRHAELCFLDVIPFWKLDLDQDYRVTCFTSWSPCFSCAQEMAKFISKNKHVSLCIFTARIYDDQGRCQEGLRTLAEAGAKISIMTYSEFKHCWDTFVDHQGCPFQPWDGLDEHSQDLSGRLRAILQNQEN
M18AAP inhibitor: PfM18AAP enzyme inhibition; 1.2% of 290,000 active; inhibition, % at 7.35 µM; recombinant PfM18AAP, H-Glu-NHMec fluorogenic cleavage;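 active means inhibition above the campaign mean inhibition over all tested compounds plus 3 SD, cut at about 28% in these data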;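 further: 0% = plate median of test compound wells and 100% = 2 mM ZnCl2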
ALR H2O2 inh: blocks human ALR sulfhydryl oxidase activity; purified ALR, DTT oxidation, H2O2 HRP-luminol luminescence; inhibition, % (concentration not given with the values); 3.8% of 290,000 active; AID 485317;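 active means mean replicate inhibition above about 79%, with every replicate also reaching it, limit read from the data; inconclusive means only one of the two criteria met; inactive means mean below limit and not every replicate reaching it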
Target sequence (P55789 whole entry, looked up): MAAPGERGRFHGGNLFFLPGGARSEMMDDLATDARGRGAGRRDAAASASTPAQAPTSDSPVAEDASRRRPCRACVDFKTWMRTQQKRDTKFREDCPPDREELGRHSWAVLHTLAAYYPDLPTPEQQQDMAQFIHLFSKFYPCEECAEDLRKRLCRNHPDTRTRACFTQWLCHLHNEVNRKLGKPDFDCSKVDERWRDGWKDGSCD
Yeast superoxide: lowers age-related superoxide in aged yeast cells. S. cerevisiae aged cells, superoxide DHE fluorescence; stronger effect = lower value. superoxide response (% of plate mean), % at 10 µM. 0.18% of 330,000 active. AID 2690;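 active means superoxide response under a set limit, about three screen SD below normal, cut at about 65% in these data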;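 further: yeast aged for seven days with compound at 30 °C before DHE staining; 100% = average MFI of all compound-treated wells on the plate with controls excluded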
The depositor's hits bear a star; ? = inconclusive; · = no result given. In the library only some 5.2% were active in any assay of this set; here they are far more common.

SMILES	CendR NRP1 mod	APOBEC3A inh	A3G deaminase	M18AAP inhibitor	ALR H2O2 inh	Yeast superoxide
Cc1ccc(S(=O)(=O)N2CCOCC2)cc1NC(=O)CSc1nc(N)cc(=O)[nH]1	-3.0	-7.9	-8.8	4.9	20.1	92.4
Cn1c(=O)n(Cc2ccccc2)c2ccccc21	4.1	-4.3	-5.7	-0.9	-11.9	109.8
COCCn1c(SCC(=O)N2CCOCC2)nc2ccccc2c1=O	0.5	-2.1	3.1	-6.6	0.0	101.7
Cc1oc(-c2cccs2)nc1CS(=O)CC(=O)NCCCN1CC(C)CC(C)C1 (stereo not drawn)	3.8	0.1	0.0	-16.2	98.8*	105.2
Cc1nc(SCC(=O)Nc2ccc(CN3CCCC3)cc2)c2c(C)c(C)sc2n1	-6.7	0.9	-5.1	·	98.8*	115.6
O=C(N/N=C/c1cc(Cl)cc([N+](=O)[O-])c1O)NC12CC3CC(CC(C3)C1)C2	0.9	2.2	-4.7	-9.1	-1.7	108.5
CC(C)n1ncc2c(C(=O)NCC(=O)Nc3ccccc3Br)cc(C3CC3)nc21	14.6	-2.4	-7.1	·	-4.3	136.1
Cc1cccc(C(=O)Nc2nnc(SCC(=O)NC3CC3)s2)c1	-1.1	-2.9	-5.7	-1.6	0.9	84.8
COc1ccc(C(=O)Nc2cc(C(C)=O)c(C)oc2=O)cc1	-50.3	-0.5	-2.6	-11.8	92.3*	93.0
O=C(NNc1ncnc2sccc12)c1ccc(Cl)cc1	-5.0	1.2	-1.3	28.4*	-3.5	93.7
COc1nc(-c2ccccc2)c2cc(C)ccc2n1	2.0	-4.2	-3.2	1.3	-22.1	68.8
CC(C)(C)NC(=O)c1ccccc1-c1nc2ccccc2s1	-8.6	-6.9	-5.7	25.8	-4.6	102.6
Cc1cc(C)c(S(=O)(=O)N2CCOC2CNC(=O)C(=O)NCc2ccccn2)c(C)c1 (stereo not drawn)	-10.2	0.7	-3.1	-0.3	-9.7	102.1
O=C(Cc1cccs1)N(c1ccccc1)C1C=CS(=O)(=O)C1 (stereo not drawn)	-5.1	-1.1	-9.0	3.0	-1.5	87.2
O=C(O)COc1ccccc1/C=N/NC(=O)Cc1ccccc1	9.0	-10.5	-7.7	-0.5	-2.1	105.7
Cc1sc2ncnc(SCc3ccco3)c2c1C	-8.0	-0.6	1.7	-16.0	91.5*	105.7
Cc1c(OC(C)C(=O)N[C@H](C(=O)O)c2ccccc2)ccc2c3c(c(=O)oc12)CCCC3 (stereo partly drawn)	-13.7	0.1	-3.1	-10.2	96.4*	100.3
O=C(CCCn1cnc([N+](=O)[O-])n1)Nc1cccc(Cl)c1Cl	31.3*	0.0	0.9	-7.2	-47.5	97.5
O=C1CCCc2c1cc(C(=O)NC1CCSC1=O)c(=O)n2-c1ccccc1 (stereo not drawn)	29.9*	-0.7	-0.6	-16.6	·	95.5
Clc1ccc(-c2nc3cnccn3c2NC2CCCC2)cc1	9.1	-0.2	-3.7	12.7	98.7*	85.3
C/C(=N\NC(=O)c1ccccc1O)C1C(=O)c2ccccc2C1=O	-31.6	1.5	1.8	19.0	97.7*	74.4
COC(=O)C1=C(C(=O)OC)[C@@H]2N(C)c3ccccc3[C@@]23C[C@@H](C(=O)OC)N=C3N1	21.2	-2.1	-3.9	·	10.8	95.2
CN1CCN(c2ccccc2NC(=O)c2cc3c(s2)-c2ccccc2OC3)CC1	1.3	-0.4	-6.7	3.0	50.5	90.9
O=C(CCC1CCCC1)c1c(O)c2ccccc2oc1=O	0.7	1.6	1.6	4.9	93.2*	99.7
CN1CCc2nc(SCC(=O)Nc3ccc(Cl)cc3)c(C#N)cc2C1	11.3	-13.4	-11.7	10.8	99.5*	97.3
SMILES	CendR NRP1 mod	APOBEC3A inh	A3G deaminase	M18AAP inhibitor	ALR H2O2 inh	Yeast superoxide
O=c1c2ccccc2sn1-c1cccc(Cl)c1	-2.7	·	·	·	·	·
Cc1ccccc1NC(=O)COC(=O)C1C2CC3OC(=O)C1C3C2 (stereo not drawn)	2.9	1.3	-2.3	-11.2	-0.9	98.5
O=C(c1ccc2nc(Cc3cccc(Cl)c3)oc2c1)N1CCOCC1	13.8	-1.3	6.6	4.0	-15.5	95.0
CC(C)CNc1oc(-c2ccccc2Cl)nc1C#N	25.7*	0.6	-1.4	9.9	13.3	98.2
COc1ccc(C(=O)Nc2nc(C)c(C)s2)cc1OC	-33.4	4.3	-5.6	-2.8	99.2*	92.1
O=C(CCN1C(=O)/C(=C/c2ccccc2Cl)SC1=S)Nc1ccccc1C(=O)O	-54.5	0.4	0.5	-77.3	98.3*	114.8
Cc1ccc(SCc2noc(C(=O)NC(C)C)c2C(=O)O)cc1C	-3.9	-0.8	-6.0	0.1	95.7*	·
O=C(Cn1c(=O)oc2cc(S(=O)(=O)N3CCc4ccccc43)ccc21)NC1CCCC1	-2.2	5.8	-1.0	-5.7	96.2*	101.7
CC(C)(C)OC(=O)NCCCC[C@H](NC(=O)c1nc[nH]c1C(=O)N1CCN(c2ccccc2)CC1)C(=O)OC(C)(C)C	0.4	-2.6	-7.5	·	-3.8	98.3
CCOC(=O)C(=CN(CCc1ccccc1)CC(=O)OC)C(=O)OCC	25.6*	0.3	-4.4	-0.7	-0.9	95.8
Cc1c(OCC(=O)NC(Cc2ccc(Cl)cc2)C(=O)O)ccc2c3c(c(=O)oc12)CCCC3 (stereo not drawn)	-37.0	-1.9	24.6	-6.4	97.5*	108.8
O=C(NCCN1CCOCC1)c1cc(-c2ccc(F)cc2)on1	37.9*	3.7	1.1	-3.0	-3.3	116.3
COC(=O)c1ccccc1S(=O)(=O)N1CCC(C(=O)Nc2ccccc2N2CCOCC2)CC1	0.4	·	·	·	·	·
Cc1noc(C)c1NC(=O)Nc1cccc2c1O[C@@H](CN(C)C)[C@@H](C)CN([C@H](C)CO)C2=O	9.6	0.1	0.8	·	2.5	106.0
CC1CC(C)CN(C(=O)Cn2nnc(-c3ccccc3)n2)C1 (stereo not drawn)	0.8	-0.5	-6.3	6.7	-6.0	96.0
Cc1c(S(=O)(=O)c2ccccn2)c(N)n(Cc2ccccc2)c1C	-65.6	-1.3	1.9	1.6	-0.4	98.1
COc1cc(/C=N/NC(=O)c2ccccc2O)ccc1OC(=O)CC1SC(=O)NC1=O (stereo not drawn)	-7.8	-0.9	-5.3	16.2	88.1*	96.1
Cc1ccc(NCN2C(=O)C3C4CCC(C4)C3C2=O)cc1 (stereo not drawn)	·	-2.5	-1.9	-5.1	14.0	97.7
CC(C)(C)OC(=O)N1CCN(C(=O)c2[nH]cnc2C(=O)NCC(=O)OCc2ccccc2)CC1	12.3	-1.4	-11.0	-1.5	·	99.4
CCCNC(=O)CS(=O)Cc1nc(-c2ccc(OC)cc2)oc1C (stereo not drawn)	3.7	-0.6	-2.0	-3.8	99.3*	94.0
Cc1cccc(C)c1NC(=O)CSc1ncnc2nc[nH]c12	-14.4	3.3	-4.0	-0.4	-2.2	79.0
COc1ccc(OC)c(S(=O)(=O)Nc2cccc3c(O)cccc23)c1	-2.2	-1.9	-1.9	·	87.3*	109.3
N#Cc1c(-c2ccccc2)[nH]c(=O)[nH]c1=O	27.4*	-1.7	-3.0	-9.3	-3.9	83.6
